This is an account of results in PubChem BioAssay AID2654 (Johns Hopkins Ion Channel Center, 2010).

Potency and affinity values are given separately. The source made the active and inactive calls.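 How the source made its calls: active means increase of the KCNQ2 potassium channel current at -35 mV by at least one tested dose; inactive means no tested dose increases that current.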

The target of the experiment is Potassium voltage-gated channel subfamily KQT member 2 (Rattus norvegicus) (UniProt O88943). The experiment is described as follows: potentiation of rat KCNQ2 current – cell-based, retigabine-insensitive compounds, dose response (AID 2654). The conditions noted are these: KCNQ2-CHO cells, automated patch clamp current potentiation; at 30 µM (top of the series).
Potassium voltage-gated channel subfamily KQT member 2 (Rattus norvegicus), sequence (O88943 whole entry, looked up): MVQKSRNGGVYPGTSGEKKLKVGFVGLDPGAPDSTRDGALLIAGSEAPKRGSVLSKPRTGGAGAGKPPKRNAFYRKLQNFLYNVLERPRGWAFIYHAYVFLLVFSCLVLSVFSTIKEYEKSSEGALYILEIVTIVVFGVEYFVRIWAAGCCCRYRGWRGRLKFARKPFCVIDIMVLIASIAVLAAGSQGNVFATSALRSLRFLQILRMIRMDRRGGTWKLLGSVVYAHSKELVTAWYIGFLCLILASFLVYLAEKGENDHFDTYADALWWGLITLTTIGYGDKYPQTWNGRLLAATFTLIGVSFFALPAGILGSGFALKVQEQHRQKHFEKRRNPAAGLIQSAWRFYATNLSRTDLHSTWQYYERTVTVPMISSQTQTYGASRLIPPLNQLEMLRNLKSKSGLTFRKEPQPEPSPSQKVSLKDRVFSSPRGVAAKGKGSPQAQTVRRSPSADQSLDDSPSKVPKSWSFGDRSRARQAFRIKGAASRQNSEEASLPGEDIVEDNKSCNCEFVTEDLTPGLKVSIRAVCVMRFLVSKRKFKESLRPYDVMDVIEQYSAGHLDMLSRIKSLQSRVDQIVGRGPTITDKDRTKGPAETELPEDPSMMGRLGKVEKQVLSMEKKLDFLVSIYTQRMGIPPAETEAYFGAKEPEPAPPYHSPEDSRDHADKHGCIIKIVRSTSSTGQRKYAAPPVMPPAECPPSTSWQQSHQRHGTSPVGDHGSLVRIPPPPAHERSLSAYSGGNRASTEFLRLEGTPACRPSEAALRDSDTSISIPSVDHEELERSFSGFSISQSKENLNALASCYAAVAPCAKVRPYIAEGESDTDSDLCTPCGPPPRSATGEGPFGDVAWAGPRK

On to `COc1ccc(NC(=S)Nc2cccnc2)c(OC)c1`, for which the outcome was inactive.

In the case of `S=C(Nc1cccnc1)NC1CCCCCCC1`, the result was inactive.

For `O=C(Nc1cccnc1)Nc1ccc2c(c1)OCCO2`, the result was inactive.

With `O=C(Nc1cccc(Cl)c1)N(CC1CC1)c1cccnc1`, the result was inactive.

For `FC(F)(F)c1cccc(NC(=S)Nc2cccnc2)c1`, the potentiation is 96.9.

Take `O=C(Nc1cccc(F)c1)Nc1nccs1`: the result was inactive.

As for `COc1ccccc1NC(=O)Nc1cccnc1`, the outcome was inactive.

Take `Cc1nc(F)ccc1NC(=O)Nc1cccc(F)c1`: the result was inactive.

`Cc1ccc(NC(=S)Nc2cccnc2)cc1`: the result was inactive.

Turning to `O=C(Nc1cccnc1)N1CCOCC1`, the outcome was inactive.

With `O=C(Nc1cccnc1)N(CC1CC1)c1ccccc1`, the outcome was inactive.

Take `Cc1cc(NC(=O)NCc2ccc(Cl)cc2Cl)cnc1Cl`: the outcome was inactive.

For `O=C(Nc1cccnc1)Nc1ccc(Br)cc1Cl`, the result was inactive.

Consider `COc1ccc(Cl)cc1NC(=S)Nc1cccnc1`, for which the result was inactive.

For the compound `Fc1ccc(NC(=S)Nc2cccnc2)c(Cl)c1`, the result was inactive.

Consider `COc1nccc(NC(=O)Nc2cccc(F)c2)n1`, for which the outcome was inactive.

For the compound `O=C(Nc1cccnc1)Nc1cc(Cl)cc(Cl)c1`, the outcome was inactive.

Turning to `CCOc1ccccc1NC(=O)Nc1cccnc1`, the outcome was inactive.

For the compound `S=C(NCc1ccccc1)Nc1cccnc1`, the outcome was inactive.

As for `COc1ccc(C)cc1NC(=O)Nc1cccnc1`, the result was inactive.

As for `Cc1ccc(CNC(=S)Nc2cccnc2)cc1`, the result was inactive.

For the compound `Cc1cc(NC(=O)NCc2ccc(Cl)cc2Cl)cnc1Br`, the result was inactive.

Regarding `Fc1ccc(NC(=S)Nc2cccnc2)cc1Cl`, the result was inactive.

In the case of `Cc1ccnc(NC(=O)NCc2ccc(Cl)cc2Cl)c1`, the result was inactive.

As for `O=C(NCc1ccc(Cl)cc1Cl)Nc1nccs1`, the outcome was inactive.
